Measured values as given in PubChem BioAssay (NCATS).
Records with an inconclusive call do not appear. A number with no mark means an inactive call. The source made the active and inactive calls. Calls come from the whole dose curve; as a rule, active = well fitted inhibition curve with a large enough effect; inconclusive = small, poorly fitted or top-dose-only effect; inactive = flat fitted curve, though single readings scatter.

Target: Phospholipid hydroperoxide glutathione peroxidase GPX4 (Homo sapiens) (UniProt P36969)
Sequence (P36969 whole entry, looked up): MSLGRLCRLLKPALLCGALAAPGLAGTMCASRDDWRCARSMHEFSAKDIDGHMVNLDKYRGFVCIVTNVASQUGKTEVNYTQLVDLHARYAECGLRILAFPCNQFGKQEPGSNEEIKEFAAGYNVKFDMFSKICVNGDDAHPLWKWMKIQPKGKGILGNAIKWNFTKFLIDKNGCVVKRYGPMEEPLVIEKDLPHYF
Test: Primary qHTS Assay for Inhibitors of Recombinant Selenoprotein Glutathione Peroxidase 4 (GPX4) (AID 1845192); note: nearly all actives have a fitted effect of over 65% in size
Conditions: recombinant GPX4, GR-coupled NADPH fluorescence, 15 min; series mostly up to 50 µM; activity change, negative = inhibition: at the top concentration
Outline: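 qHTS, GR-coupled: GPX4 200 nM + cpd 30 min RT → GSH 1 mM, NADPH 0.5 mM, GR 100 nM → CHP 0.5 mM start; fluor 340/450 at t0 and t15 min; no-enzyme wells as control.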
% is set by controls: 0 for no effect and ±100 for the full control effect.

Point of comparison: Cc1c(N)nc(C(CC(N)=O)NCC(N)C(N)=O)nc1C(=O)NC(C(=O)NC(C)C(O)C(C)C(=O)NC(C(=O)NCCc1nc(-c2nc(C(=O)NCCCN[C@@H](C)c3ccccc3)cs2)cs1)C(C)O)C(O[C@@H]1O[C@@H](CO)[C@@H](O)[C@H](O)[C@@H]1O[C@H]1O[C@H](CO)[C@@H](O)[C@H](OC(N)=O)[C@@H]1O)c1cnc[nH]1 (some centres undefined), “activity change, negative = inhibition” value -2.34%. Against it:
- COc1ccc(CCN(C)CCCOc2nsc(-c3ccccc3)n2)cc1OC — higher, 6.51%
- O=C(O)c1ccc(N2C(=O)/C(=C/c3ccc(-c4ccc([N+](=O)[O-])cc4)o3)C=C2c2ccccc2)cc1 — lower, -21.5%
- CCCC1(CCC)CCC2(CCN(CCCN(CC)CC)C2)CC1 — higher, 10.8%
- CCOC(=O)[C@@]1(CCCCCCOc2ccc(Cl)cc2)CO1 — higher, -1.33%
- Cc1[nH]c(/C=C2\C(=O)Nc3ccc(S(=O)(=O)N(C)c4cccc(Cl)c4)cc32)c(C)c1C(=O)N1CCN(C)CC1 — lower, -6.42%
- COc1ccc(NC(=O)c2ccc(-c3ccc(-c4nnc(C)o4)cc3C)cc2)cc1N1CCN(C)CC1 — higher, 9.99%
- CON=C1C[C@]2(C[C@@H]3C[C@@H](C/C=C(\C)C[C@@H](C)/C=C/C=C4\CO[C@@H]5[C@H](O)C(C)=C[C@@H](C(=O)O3)[C@]45O)O2)O[C@H](/C(C)=C/C(C)C)[C@H]1C — lower, -29.9%
- O=S(O)CNc1ccc(S(=O)(=O)c2ccc(NCS(=O)O)cc2)cc1 — lower, -23.8%
- O=C(Cn1cnnn1)N[C@@H]1C(=O)N2C(C(=O)O)=C(CSc3nncs3)CS[C@H]12 — lower, -15.8%
- CC(C)(C)NC(=O)[C@H]1CC[C@H]2[C@@H]3CC=C4C=C(C(=O)O)CC[C@]4(C)[C@H]3CC[C@]12C — lower, -19.7%
- CCOC(=O)N1CCC(CN(Cc2ccc(Cl)cc2)Cc2ccc([N+](=O)[O-])s2)C1 (centres undefined) — lower, -9.14%
- CN1CCN(C2=Nc3ccccc3Cc3ccccc32)CC1 — lower, -23.9%
- Cc1nc(Nc2cnn(C3CCNCC3)c2)nc2c1N(C)C(=O)c1cc3ccccc3cc1N2C — lower, -5.71%
- CCCCC(=O)O — higher, 2.71%
- Cc1cc(NC(=O)c2cccc(NC(=O)/C=C/CN(C)C)c2)ccc1Nc1nccc(-c2cccnc2)n1 — higher, 1.49%
- CN(C)CC1CCn2c(c(C3=C(c4cn(C)c5ccccc45)C(=O)NC3=O)c3ccccc32)C1 (centres undefined) — higher, -1.37%
- Cc1[nH]cnc1C[C@H]1CCc2c(C)c3ccccc3n2C1=O — lower, -10.2%
- CS(=O)(=O)OCCCNCCCOS(C)(=O)=O — lower, -15.5%
- Cc1cc2c(c(=O)o1)C=C1CC[C@H]([C@H](C)Cn3cnc(=N)c4[nH]cnc43)C[C@@H]1O2 — lower, -3.84%
- CN(C(=O)CO)c1c(I)c(C(=O)NCC(O)CO)c(I)c(C(=O)NCC(O)CO)c1I (centres undefined) — higher, 3.32%

C/C(=C(/CCO)SSCC1CCCO1)N(C=O)Cc1cnc(C)nc1N (centres undefined) was tested, and the “outcome” value was “inactive”.
CN(C)Cc1ccccc1 was tested, and the “outcome” value was “inactive”.
For O=C(Cn1c(=O)sc2ccc(Cl)cc21)N1CCN(CCO)CC1, the “outcome” value was “inactive”.
For Nc1c(CC(=O)O)cccc1C(=O)c1ccccc1, the “outcome” value was “inactive”.

Point of comparison: CC(=O)OC1C(=O)C2C3OCC4=C3[C@@](C)(CC[C@@H]4O)CC[C@]2(C)[C@H]1C(C)C (some centres undefined), “activity change, negative = inhibition” value -16.5% [at 27.8 µM]. Against it:
- CC(=O)c1c(C)cc2cccc(O)c2c1O[C@@H]1O[C@H](CO)[C@@H](O)[C@H](O)[C@H]1O — higher, -3.9% [at 27.8 µM]

For CC(=O)O[C@H]1CC(C)(C)CC2[C@]13CO[C@@]21CCC2[C@@]4(C)CC[C@H](O[C@@H]5OC[C@H](O[C@@H]6O[C@H](CO)[C@@H](O)[C@H](O)[C@H]6O[C@@H]6OC[C@@H](O)[C@H](O)[C@H]6O)[C@H](O)[C@H]5O[C@@H]5O[C@H](CO)[C@@H](O)[C@H](O)[C@H]5O)[C@@](C)(CO)C4CC[C@@]2(C)[C@]1(C)C[C@H]3O (some centres undefined), the “activity change, negative = inhibition” value was -1.9% [at 15.3 µM].

Work on O=P(O)(O)C(O)(Cc1cnc2ccccn12)P(=O)(O)O yielded an activity change, negative = inhibition of 0.142% [at 0.409 µM].
